In the library only some 2.5% were active in any assay of this set; here they are far more common.
ABCB6 inh MLPCN: human ABCB6 transporter inhibition | Q9NP58 | K562-ABCB6 porphyrin accumulation, flow cytometry, 1 h; hits give low values | fluorescence ratio to DMSO, % at 10 µM | 360,000 compounds, 0.19% hits;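 active = fluorescence ratio to DMSO below 75%, the collection mean minus 3 SD; inconclusive = too few cells collected in the well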;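 note: signal is porphyrin accumulated inside mitochondria; 100% equals median channel fluorescence of DMSO control wells; lower ratio means ABCB6 inhibition with less porphyrin fluorescence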
Target sequence (Q9NP58 whole entry, looked up): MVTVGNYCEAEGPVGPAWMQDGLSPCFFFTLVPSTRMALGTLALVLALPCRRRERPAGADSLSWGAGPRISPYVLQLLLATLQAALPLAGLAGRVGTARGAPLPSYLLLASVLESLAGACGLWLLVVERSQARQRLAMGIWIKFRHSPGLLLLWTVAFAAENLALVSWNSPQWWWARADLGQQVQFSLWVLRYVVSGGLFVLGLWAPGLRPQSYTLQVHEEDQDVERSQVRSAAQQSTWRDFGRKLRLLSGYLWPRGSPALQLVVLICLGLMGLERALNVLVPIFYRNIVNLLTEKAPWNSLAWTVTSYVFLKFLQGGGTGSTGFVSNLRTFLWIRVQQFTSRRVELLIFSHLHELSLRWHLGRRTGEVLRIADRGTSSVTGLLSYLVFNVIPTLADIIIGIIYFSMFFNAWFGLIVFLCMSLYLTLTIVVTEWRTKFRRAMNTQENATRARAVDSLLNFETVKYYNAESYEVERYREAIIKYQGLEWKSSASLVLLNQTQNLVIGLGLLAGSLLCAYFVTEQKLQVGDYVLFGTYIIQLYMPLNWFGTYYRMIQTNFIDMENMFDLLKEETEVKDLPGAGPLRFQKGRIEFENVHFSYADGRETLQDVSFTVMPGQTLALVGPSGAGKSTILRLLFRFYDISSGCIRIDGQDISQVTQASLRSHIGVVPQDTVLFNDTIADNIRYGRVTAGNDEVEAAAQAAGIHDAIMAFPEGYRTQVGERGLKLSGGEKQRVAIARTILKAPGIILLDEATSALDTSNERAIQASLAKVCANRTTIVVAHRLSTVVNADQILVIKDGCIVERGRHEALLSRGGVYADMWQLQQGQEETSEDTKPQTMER
rCAG RNA binder: binds r(CAG) RNA repeats; AID 651821; r(CAG) RNA repeat, TO-PRO-1 dye displacement fluorescence; 370,000 compounds, 1.3% hits; inhibition, % at 3 µM;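 active = inhibition above the plate cutoff, the mean of all test compounds on that plate plus 3 SD, cut at about 35% in these data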;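 note: 0% = DMSO alone and 100% = 100 µM mitoxantrone as full dye displacement; higher means more dye released from RNA so lower well fluorescence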
PG9 binder: PG9 antibody binding by small molecule; TR-FRET gp120-PG9 antibody binding; AID 624416; inhibition, % at 6.7 µM; 360,000 compounds, 0.43% hits; in the data active = inhibition above about 8.5%
Exocytosis inh: lytic granule exocytosis inhibition | AID 651702 | TALL-104 LAMP-1 surface exposure, flow cytometry; cells stimulated with thapsigargin and PMA | inhibition, % at 10 µM | 360,000 compounds, 0.66% hits;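 active = inhibition above about 55%, limit read from the data; inconclusive = no clear call, values can overlap the other calls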
rCAG bind conf: r(CAG) RNA repeat binding, confirmation | shares compounds with rCAG RNA binder | TO-PRO-1 dye displacement fluorescence | inhibition, % at 3 µM | 4,300 compounds, 70% hits;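 active = inhibition above a per-plate cutoff, the mean inhibition of sample wells plus 3 SD, cut at about 35% in these data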;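 note: loss of TO-PRO-1 fluorescence as compound displaces dye from 1x1 AA loop RNA; 0% = DMSO only wells and 100% = 100 µM mitoxantrone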
DNA CAG counter: DNA CAG dye complex inhibition counter-screen; d(CAG) DNA oligo TO-PRO-1 dye displacement, fluorescence; inhibition, % at 3 µM; 4,300 compounds, 94% hits; shares compounds with rCAG RNA binder;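 active = inhibition above its plate's cutoff, the mean test-well inhibition plus 3 SD, cut at about 4.8% in these data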;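 note: 0% = DNA dye mix with DMSO and 100% = 100 µM mitoxantrone; hits displace the dye from DNA and so lower well fluorescence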
Numbers without * were called inactive; ? = inconclusive; nt = no result given.

SMILES | ABCB6 inh MLPCN | rCAG RNA binder | PG9 binder | Exocytosis inh | rCAG bind conf | DNA CAG counter
O=C(NNC(=S)NC1CCCCC1)c1sc2ccccc2c1Cl | 89 | 83* | -2 | 2 | 82* | 54*
Cc1c(OC(C(=O)O)c2ccccc2)ccc2c1oc(=O)c1ccccc12 (stereo unspecified) | 98 | 36* | 0 | 4 | 48* | 14*
COC(=O)[C@]12C[C@H](CC(=O)NCc3ccc(C)o3)C(=O)N(Cc3ccccc3)C1=C[C@H](C(C)(C)C)O[C@@H]2C | nt | 4 | 1 | nt | nt | nt
O=C(Cc1ccc([N+](=O)[O-])cc1)NNC(=O)c1cccs1 | 170 | 55* | -1 | -12 | 1 | 0
COc1ccc(-c2ccc(SCC(=O)NC3CCCC3)nn2)cc1 | 133 | 3 | 0 | -4 | nt | nt
O=C(Nc1ccccc1)Nc1nnc(Cc2ccc(F)cc2)s1 | 94 | 36* | -1 | 2 | 11 | 12*
CCCOc1ccc(-c2cc(C(F)(F)F)c(C#N)c(SCC(=O)O)n2)cc1 | 106 | 21 | -1 | 5 | nt | nt
Cc1ccc(S(=O)(=O)Nc2nc3ccccc3nc2NCc2ccco2)cc1C | 115 | 47* | 0 | -3 | 53* | 20*
CSc1ncc(Cl)c(C(=O)C(C#N)c2nc3c(C)cc(C)cc3c(=O)[nH]2)n1 (stereo unspecified) | 95 | 62* | -2 | 32 | 81* | 50*
N#Cc1c(SCC(=O)O)nc(N2CCCCC2)c2c1CCCC2 | 112 | 35* | 0 | 11 | 27 | 7.1*
CC1(C)CC(=O)C2=C(C1)N(CC1CCCO1)C(=O)NC2(C(F)(F)F)C(F)(F)F (stereo unspecified) | 101 | 2 | -2 | 4 | nt | nt
CCOC(=O)c1sc(N2C(=O)C(O)=C(C(=O)c3ccco3)C2c2ccc([N+](=O)[O-])cc2)nc1C (stereo unspecified) | 102 | 80* | 0 | -2 | 85* | 55*
CC(=O)c1sc(-c2ccccc2)cc1NS(=O)(=O)c1ccccc1 | 99 | 83* | -1 | -4 | 11 | 2
Nc1[nH]n2c(=O)cc(-c3ccccc3)nc2c1N=Nc1ccc(S(N)(=O)=O)cc1 | 95 | 44* | -7 | 15 | 22 | 5.5*
COc1ccccc1C(=O)Nc1ccc(S(=O)(=O)Nc2onc(C)c2C)cc1 | 95 | 13 | -2 | 4 | nt | nt
O=C(NS(=O)(=O)Nc1ccccc1)C1=C(N2CCCC2)COC1=O | 101 | 0 | -2 | -2 | nt | nt
CCC(C)(C)C1CCc2c(sc(NC(=O)c3ccccc3C(=O)O)c2C#N)C1 (stereo unspecified) | 96 | 91* | -1 | 4 | 84* | 56*
O=C(Nc1ccccc1C(=O)O)c1cc(S(=O)(=O)Nc2ccccc2)ccc1Cl | 98 | 46* | -2 | 3 | 35* | 7.3*
Cc1nc2ccc(S(=O)(=O)NCC(=O)NCc3ccccc3Cl)cc2s1 | nt | 2 | nt | nt | nt | nt
CN(c1ccccc1)c1ccc(/C=C(\CCC(=O)O)c2nc3ccccc3s2)cc1[N+](=O)[O-] | 108 | 71* | -2 | 0 | 78* | 37*
COc1ccc(-n2nc(C(=O)NCC(=O)NCCC3=CCCCC3)c3ccccc3c2=O)cc1 | 95 | -5 | 1 | 3 | nt | nt
CCOC(=O)c1c(-c2ccc(C)c(C)c2)csc1NC(=O)C1CC=CCC1C(=O)O (stereo unspecified) | 90 | 44* | 1 | 1 | 58* | 19*
CC(C)C(N)c1csc(NC(=O)Nc2ccc(OC(F)(F)F)cc2)n1 (stereo unspecified) | 92 | 40* | -2 | 1 | 26 | 2
Cc1ccc(S(=O)(=O)c2nnn3c2nc(NC2CCN(Cc4ccccc4)CC2)c2ccccc23)cc1C | 109 | nt | nt | 30 | nt | nt
C=CCn1c(SCc2ccc(C(=O)O)cc2)nc2sc(C)c(C)c2c1=O | 98 | 29 | -1 | 0 | nt | nt
CC1Cc2ccccc2N1C(=O)COC(=O)c1cccc(Br)c1 (stereo unspecified) | 90 | 1 | -1 | 6 | nt | nt
N#Cc1c(NC(=O)Cn2cnc3ccccc3c2=O)oc(-c2ccccc2)c1-c1ccccc1 | 198 | 43* | 0 | -12 | 34 | 14*
COc1ccc(-n2c(SCC(=O)Nc3ccccc3)nnc2-c2ccc(NS(=O)(=O)c3ccc(C)cc3)cc2)cc1 | 98 | 1 | -1 | 4 | nt | nt
O=C(c1ccc(S(=O)(=O)N2CCCCC2)cc1)N1CCCC(C(F)(F)F)C1 (stereo unspecified) | 100 | -1 | -1 | 1 | nt | nt

High-throughput results (PubChem BioAssay)
